# Assay results: paper PMC7862700, “An all-to-all approach to the identification of sequence-specific readers for epigenetic DNA modifications on cytosine”
# What was measured:
# Experiment in all cases: DAPPL (digital affinity profiling via proximity ligation, sequencing); 10 mM Tris-HCl pH 7.5, 50 mM NaCl, 1 mM DTT, 4% glycerol, room temperature, 30 min; GST-TFs on glutathione beads, 16-mer random dsDNA library, 0.1% formaldehyde crosslink after washing; high values mean tight binding
# [1] = target: T1, FEV (Homo sapiens, UniProt Q99581 1-238); details: protein: recombinant; tags: N-terminal GST; dsDNA, one strand shown
# T1 sequence: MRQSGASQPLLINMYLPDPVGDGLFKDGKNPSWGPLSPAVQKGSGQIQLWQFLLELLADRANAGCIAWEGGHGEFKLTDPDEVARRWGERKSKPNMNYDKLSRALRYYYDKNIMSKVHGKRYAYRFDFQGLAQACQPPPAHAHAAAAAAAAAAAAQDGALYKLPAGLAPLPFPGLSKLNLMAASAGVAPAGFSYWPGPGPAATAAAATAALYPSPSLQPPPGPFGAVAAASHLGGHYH
# Summary of the method: (§1)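 In yeast, human transcription factors were expressed with a GST fusion, then pulled down on glutathione beads and given DNA barcodes. Pooled with a tag-only sample, they were exposed to 200 nmole of a 16-mer random double-stranded DNA library (Tris/NaCl/DTT/glycerol buffer, room temperature, 30 min), washed, crosslinked with 0.1% formaldehyde, proximity-ligated using BsaI/T4 ligase for 1 h at 37 °C, PCR-amplified and read on an Illumina NextSeq500. Each hexamer's frequency of reads for a factor, divided by the matching frequency for the tag-only sample, gives the binding signal.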
# [2] = target: ETV5 (Homo sapiens, UniProt P41161 1-510); details: protein: recombinant; tags: N-terminal GST; dsDNA, one strand shown
# Chain of ETV5 (P41161 whole entry): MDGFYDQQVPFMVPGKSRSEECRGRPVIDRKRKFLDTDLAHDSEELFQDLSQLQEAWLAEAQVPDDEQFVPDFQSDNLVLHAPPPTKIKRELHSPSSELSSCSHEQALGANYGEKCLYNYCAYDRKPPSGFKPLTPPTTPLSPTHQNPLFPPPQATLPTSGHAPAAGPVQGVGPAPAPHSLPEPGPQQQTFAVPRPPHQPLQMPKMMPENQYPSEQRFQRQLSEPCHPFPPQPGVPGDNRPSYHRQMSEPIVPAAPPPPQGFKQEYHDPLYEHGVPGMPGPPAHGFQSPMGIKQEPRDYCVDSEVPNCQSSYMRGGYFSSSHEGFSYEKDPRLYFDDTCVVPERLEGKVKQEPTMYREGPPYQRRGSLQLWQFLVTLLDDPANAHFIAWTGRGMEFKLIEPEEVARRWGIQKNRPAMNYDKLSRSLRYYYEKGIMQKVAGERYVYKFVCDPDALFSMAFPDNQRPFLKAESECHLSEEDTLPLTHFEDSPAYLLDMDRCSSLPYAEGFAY
# Summary of the method: as §1
# [3] = target: HSF1 (Homo sapiens, UniProt Q00613 1-529); details: protein: recombinant; tags: N-terminal GST; chain copies: 3; dsDNA, one strand shown
# Chain of HSF1 (Q00613 whole entry): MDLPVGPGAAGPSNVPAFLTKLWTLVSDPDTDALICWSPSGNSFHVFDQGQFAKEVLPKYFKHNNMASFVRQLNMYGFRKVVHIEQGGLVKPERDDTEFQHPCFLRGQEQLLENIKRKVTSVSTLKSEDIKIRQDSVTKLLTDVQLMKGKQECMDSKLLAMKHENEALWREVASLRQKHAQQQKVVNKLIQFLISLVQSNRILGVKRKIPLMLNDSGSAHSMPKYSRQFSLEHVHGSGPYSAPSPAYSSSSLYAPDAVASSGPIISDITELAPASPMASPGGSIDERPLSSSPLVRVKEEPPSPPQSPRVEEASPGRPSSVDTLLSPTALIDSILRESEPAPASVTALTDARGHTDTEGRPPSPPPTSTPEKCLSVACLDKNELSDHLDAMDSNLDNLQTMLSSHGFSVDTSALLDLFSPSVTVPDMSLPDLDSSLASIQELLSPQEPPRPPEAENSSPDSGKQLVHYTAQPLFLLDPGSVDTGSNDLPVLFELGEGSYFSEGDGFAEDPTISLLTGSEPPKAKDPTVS
# Summary of the method: as §1
# [4] = target: T2, SPIC (Homo sapiens, UniProt Q8N5J4 1-248); details: protein: recombinant; tags: N-terminal GST; dsDNA, one strand shown
# T2 sequence: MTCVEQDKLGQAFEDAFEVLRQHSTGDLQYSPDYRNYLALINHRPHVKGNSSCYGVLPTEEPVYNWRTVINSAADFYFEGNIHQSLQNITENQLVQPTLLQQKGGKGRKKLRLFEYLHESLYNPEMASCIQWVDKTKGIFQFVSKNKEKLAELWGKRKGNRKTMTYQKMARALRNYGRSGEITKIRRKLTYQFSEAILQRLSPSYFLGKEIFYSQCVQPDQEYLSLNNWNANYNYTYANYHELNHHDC
# Summary of the method: as §1
# [5] = target: ELF4 (Homo sapiens, UniProt Q99607 1-663); details: protein: recombinant; tags: N-terminal GST; dsDNA, one strand shown
# Chain of ELF4 (Q99607 whole entry): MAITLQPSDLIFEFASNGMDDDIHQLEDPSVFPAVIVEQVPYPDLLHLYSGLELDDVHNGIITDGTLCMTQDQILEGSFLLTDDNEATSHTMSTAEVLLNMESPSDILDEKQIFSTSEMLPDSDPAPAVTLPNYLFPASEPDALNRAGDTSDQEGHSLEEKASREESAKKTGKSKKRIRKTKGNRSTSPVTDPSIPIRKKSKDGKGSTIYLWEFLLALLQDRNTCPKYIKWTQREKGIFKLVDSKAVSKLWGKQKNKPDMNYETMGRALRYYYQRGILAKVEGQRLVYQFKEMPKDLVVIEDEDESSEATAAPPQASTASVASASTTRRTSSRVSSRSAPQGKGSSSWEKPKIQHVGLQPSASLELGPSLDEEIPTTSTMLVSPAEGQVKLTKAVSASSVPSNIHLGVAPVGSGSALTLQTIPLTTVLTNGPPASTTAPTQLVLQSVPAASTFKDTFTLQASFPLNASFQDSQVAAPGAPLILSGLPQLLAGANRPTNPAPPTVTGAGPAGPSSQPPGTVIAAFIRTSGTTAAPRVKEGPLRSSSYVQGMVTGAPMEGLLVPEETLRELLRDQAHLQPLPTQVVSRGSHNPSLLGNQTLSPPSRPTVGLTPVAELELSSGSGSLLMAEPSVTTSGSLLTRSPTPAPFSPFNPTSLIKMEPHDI
# Summary of the method: as §1
# [6] = target: T3, ELK4 (Homo sapiens, UniProt P28324-2 1-405); details: protein: recombinant; tags: N-terminal GST; dsDNA, one strand shown
# T3 sequence: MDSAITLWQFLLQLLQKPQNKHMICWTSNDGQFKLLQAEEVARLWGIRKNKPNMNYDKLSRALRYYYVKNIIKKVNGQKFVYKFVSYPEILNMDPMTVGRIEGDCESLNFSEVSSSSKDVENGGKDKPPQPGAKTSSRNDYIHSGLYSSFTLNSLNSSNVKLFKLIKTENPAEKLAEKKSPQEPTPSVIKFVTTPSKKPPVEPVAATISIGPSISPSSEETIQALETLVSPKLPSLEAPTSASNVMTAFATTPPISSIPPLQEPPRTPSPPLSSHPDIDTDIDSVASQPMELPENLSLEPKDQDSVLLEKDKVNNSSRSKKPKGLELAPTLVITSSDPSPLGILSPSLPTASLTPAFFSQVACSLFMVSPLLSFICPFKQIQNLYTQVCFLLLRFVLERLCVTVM
# Summary of the method: as §1
# [7] = target: T4, ETV2 (Homo sapiens, UniProt O00321 1-342); details: protein: recombinant; tags: N-terminal GST; dsDNA, one strand shown
# T4 sequence: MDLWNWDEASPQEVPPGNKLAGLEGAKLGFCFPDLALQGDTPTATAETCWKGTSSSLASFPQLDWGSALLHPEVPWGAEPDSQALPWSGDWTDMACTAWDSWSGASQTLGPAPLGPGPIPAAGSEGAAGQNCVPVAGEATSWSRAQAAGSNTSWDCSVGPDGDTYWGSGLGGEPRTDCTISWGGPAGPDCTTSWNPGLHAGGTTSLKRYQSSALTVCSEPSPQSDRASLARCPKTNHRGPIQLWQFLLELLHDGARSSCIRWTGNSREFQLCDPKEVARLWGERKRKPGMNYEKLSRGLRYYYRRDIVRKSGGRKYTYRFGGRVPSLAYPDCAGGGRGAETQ
# Summary of the method: as §1
# [8] = target: T5, ELF3 (Homo sapiens, UniProt P78545 1-371); details: protein: recombinant; tags: N-terminal GST; dsDNA, one strand shown
# T5 sequence: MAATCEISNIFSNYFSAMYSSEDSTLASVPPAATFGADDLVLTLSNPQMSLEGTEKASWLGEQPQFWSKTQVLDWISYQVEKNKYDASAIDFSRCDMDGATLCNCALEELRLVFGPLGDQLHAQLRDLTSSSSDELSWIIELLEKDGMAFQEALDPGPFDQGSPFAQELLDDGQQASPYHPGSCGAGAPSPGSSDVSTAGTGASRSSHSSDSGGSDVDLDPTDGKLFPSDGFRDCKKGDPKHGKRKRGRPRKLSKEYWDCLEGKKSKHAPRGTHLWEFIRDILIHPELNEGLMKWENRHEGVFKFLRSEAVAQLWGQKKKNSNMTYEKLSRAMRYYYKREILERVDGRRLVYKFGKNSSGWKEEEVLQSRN
# Summary of the method: as §1
# [9] = target: ETV1 (Homo sapiens, UniProt P50549 1-477); details: protein: recombinant; tags: N-terminal GST; dsDNA, one strand shown
# Chain of ETV1 (P50549 whole entry): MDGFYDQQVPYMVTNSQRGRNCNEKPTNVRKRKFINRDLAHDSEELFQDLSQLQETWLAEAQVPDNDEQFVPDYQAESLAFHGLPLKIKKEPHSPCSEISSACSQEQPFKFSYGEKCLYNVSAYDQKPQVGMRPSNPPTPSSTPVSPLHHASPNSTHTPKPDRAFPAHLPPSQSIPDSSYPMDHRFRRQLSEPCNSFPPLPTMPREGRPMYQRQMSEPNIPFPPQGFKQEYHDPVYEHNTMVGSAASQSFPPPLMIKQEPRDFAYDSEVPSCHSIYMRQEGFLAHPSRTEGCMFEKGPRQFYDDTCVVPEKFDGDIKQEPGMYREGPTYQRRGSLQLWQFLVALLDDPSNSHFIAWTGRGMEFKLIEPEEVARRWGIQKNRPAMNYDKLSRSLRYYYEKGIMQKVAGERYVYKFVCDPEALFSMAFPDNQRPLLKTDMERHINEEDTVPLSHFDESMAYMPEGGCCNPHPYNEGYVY
# Summary of the method: as §1
# [10] = target: T6, ERF (Homo sapiens, UniProt P50548 1-548); details: protein: recombinant; tags: N-terminal GST; dsDNA, one strand shown
# T6 sequence: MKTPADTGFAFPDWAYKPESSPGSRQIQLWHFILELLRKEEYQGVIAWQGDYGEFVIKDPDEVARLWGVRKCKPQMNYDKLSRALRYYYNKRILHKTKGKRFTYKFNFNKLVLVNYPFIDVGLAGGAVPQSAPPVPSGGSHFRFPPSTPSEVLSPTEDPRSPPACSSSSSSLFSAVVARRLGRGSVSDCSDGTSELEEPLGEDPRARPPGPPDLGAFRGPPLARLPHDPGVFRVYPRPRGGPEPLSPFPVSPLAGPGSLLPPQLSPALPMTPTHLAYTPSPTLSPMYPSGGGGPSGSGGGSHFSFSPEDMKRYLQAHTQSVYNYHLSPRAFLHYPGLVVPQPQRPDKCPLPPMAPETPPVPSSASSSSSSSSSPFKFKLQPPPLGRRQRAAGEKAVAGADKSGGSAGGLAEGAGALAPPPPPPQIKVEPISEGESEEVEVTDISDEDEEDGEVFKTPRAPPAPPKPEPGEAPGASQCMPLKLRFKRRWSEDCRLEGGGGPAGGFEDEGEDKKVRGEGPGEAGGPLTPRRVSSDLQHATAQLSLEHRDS
# Summary of the method: as §1
# [11] = target: T7, ETV3L (Homo sapiens, UniProt Q6ZN32 1-361); details: protein: recombinant; tags: N-terminal GST; dsDNA, one strand shown
# T7 sequence: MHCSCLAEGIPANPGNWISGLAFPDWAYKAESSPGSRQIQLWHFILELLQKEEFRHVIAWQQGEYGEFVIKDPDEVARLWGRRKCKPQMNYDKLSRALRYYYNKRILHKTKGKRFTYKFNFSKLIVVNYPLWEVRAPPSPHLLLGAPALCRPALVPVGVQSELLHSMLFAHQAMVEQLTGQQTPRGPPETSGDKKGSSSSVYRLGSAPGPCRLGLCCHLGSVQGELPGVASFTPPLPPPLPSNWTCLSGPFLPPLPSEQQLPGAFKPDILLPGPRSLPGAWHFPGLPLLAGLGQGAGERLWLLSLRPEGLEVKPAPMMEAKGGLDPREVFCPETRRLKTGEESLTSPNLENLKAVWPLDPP
# Summary of the method: as §1
# [12] = target: T8, ETS2 (Homo sapiens, UniProt P15036 1-469); details: protein: recombinant; tags: N-terminal GST; dsDNA, one strand shown
# T8 sequence: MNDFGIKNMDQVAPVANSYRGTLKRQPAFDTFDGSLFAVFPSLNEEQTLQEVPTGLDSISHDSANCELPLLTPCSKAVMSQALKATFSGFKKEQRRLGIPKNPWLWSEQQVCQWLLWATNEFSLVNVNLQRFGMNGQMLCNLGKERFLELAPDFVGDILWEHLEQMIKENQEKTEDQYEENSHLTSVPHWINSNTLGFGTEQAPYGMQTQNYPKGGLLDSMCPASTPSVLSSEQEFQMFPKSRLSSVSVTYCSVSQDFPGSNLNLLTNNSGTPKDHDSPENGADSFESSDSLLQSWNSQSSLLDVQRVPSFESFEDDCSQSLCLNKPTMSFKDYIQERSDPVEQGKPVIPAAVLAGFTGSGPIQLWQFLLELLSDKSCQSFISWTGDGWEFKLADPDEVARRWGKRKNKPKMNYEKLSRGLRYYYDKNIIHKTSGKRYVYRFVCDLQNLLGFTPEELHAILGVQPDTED
# Summary of the method: as §1
# [13] = target: T9, SPDEF (Homo sapiens, UniProt O95238 1-335); details: protein: recombinant; tags: N-terminal GST; dsDNA, one strand shown
# T9 sequence: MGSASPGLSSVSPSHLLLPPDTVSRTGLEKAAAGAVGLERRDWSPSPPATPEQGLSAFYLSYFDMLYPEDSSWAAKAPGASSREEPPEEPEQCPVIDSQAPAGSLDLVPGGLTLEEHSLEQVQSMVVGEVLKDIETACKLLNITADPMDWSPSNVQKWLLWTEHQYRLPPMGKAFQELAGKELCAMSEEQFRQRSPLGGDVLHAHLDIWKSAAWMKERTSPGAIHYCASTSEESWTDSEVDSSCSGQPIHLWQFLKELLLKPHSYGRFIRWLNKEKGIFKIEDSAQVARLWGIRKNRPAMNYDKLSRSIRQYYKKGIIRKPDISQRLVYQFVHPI
# Summary of the method: as §1
# [14] = target: T10, ETV7 (Homo sapiens, UniProt Q9Y603 1-341); details: protein: recombinant; tags: N-terminal GST; dsDNA, one strand shown
# T10 sequence: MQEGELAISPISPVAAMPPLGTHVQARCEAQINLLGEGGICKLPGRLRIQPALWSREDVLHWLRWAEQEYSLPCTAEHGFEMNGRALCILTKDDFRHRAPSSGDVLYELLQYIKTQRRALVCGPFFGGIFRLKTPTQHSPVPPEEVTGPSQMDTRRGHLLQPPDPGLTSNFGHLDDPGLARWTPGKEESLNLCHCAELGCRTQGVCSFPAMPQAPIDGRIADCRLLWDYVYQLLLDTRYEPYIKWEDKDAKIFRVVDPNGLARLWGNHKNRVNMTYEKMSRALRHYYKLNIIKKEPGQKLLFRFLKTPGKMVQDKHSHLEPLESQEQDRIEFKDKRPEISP
# Summary of the method: as §1
# [15] = target: T11, ELF5 (Homo sapiens, UniProt Q9UKW6-2 1-255); details: protein: recombinant; tags: N-terminal GST; dsDNA, one strand shown
# T11 sequence: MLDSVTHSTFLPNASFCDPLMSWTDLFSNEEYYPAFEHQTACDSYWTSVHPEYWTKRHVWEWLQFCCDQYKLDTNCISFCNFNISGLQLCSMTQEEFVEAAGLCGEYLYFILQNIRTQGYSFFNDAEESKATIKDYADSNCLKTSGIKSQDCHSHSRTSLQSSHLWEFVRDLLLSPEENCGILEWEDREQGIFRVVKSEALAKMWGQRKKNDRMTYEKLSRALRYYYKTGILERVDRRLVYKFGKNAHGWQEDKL
# Summary of the method: as §1
# [16] = target: T12, ETV3 (Homo sapiens, UniProt P41162-2 1-143); details: protein: recombinant; tags: N-terminal GST; dsDNA, one strand shown
# T12 sequence: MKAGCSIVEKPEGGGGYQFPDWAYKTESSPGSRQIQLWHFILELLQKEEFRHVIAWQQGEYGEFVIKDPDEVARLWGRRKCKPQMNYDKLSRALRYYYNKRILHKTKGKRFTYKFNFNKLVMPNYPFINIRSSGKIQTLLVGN
# Summary of the method: as §1
# [17] = target: ETV6 (Homo sapiens, UniProt P41212 1-452); details: protein: recombinant; tags: N-terminal GST; dsDNA, one strand shown
# Chain of ETV6 (P41212 whole entry): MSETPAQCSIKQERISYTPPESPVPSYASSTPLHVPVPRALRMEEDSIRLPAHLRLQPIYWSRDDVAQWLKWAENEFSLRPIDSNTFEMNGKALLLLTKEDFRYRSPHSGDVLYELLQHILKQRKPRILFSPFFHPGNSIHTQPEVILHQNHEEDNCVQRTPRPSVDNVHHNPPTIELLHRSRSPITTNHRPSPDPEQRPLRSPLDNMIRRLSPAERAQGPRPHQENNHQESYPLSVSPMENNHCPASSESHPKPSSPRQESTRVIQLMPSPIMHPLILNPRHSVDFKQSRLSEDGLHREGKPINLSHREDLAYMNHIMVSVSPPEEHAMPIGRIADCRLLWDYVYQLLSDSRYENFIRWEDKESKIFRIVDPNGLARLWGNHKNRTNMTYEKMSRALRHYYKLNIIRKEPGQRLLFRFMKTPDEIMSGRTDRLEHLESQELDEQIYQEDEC
# Summary of the method: as §1
sequence,measurement,setting,value
GGCACT,binding signal,[1],"1.46 fold enrichment (6-mer frequency, TF over GST control)"
same,binding signal,[2],"1.32 fold enrichment (6-mer frequency, TF over GST control)"
same,binding signal,[3],"1.03 fold enrichment (6-mer frequency, TF over GST control)"
same,binding signal,[4],"1.24 fold enrichment (6-mer frequency, TF over GST control)"
same,binding signal,[5],"1.26 fold enrichment (6-mer frequency, TF over GST control)"
same,binding signal,[6],"1.28 fold enrichment (6-mer frequency, TF over GST control)"
same,binding signal,[7],"1.19 fold enrichment (6-mer frequency, TF over GST control)"
same,binding signal,[8],"1.29 fold enrichment (6-mer frequency, TF over GST control)"
same,binding signal,[9],"1.38 fold enrichment (6-mer frequency, TF over GST control)"
same,binding signal,[10],"1.26 fold enrichment (6-mer frequency, TF over GST control)"
same,binding signal,[11],"1.27 fold enrichment (6-mer frequency, TF over GST control)"
same,binding signal,[12],"1.24 fold enrichment (6-mer frequency, TF over GST control)"
same,binding signal,[13],"1.24 fold enrichment (6-mer frequency, TF over GST control)"
same,binding signal,[14],"1.26 fold enrichment (6-mer frequency, TF over GST control)"
same,binding signal,[15],"1.11 fold enrichment (6-mer frequency, TF over GST control)"
same,binding signal,[16],"1.29 fold enrichment (6-mer frequency, TF over GST control)"
same,binding signal,[17],"1.31 fold enrichment (6-mer frequency, TF over GST control)"
